Results published in the supplement of paper PMC3724861.
Many of the other results were omitted from the sample, so hits are more common in it than they were. No count for the full screen is at hand.

Test system: T1, Caupolican (Caup) homeodomain DNA-binding domain
T1 sequence: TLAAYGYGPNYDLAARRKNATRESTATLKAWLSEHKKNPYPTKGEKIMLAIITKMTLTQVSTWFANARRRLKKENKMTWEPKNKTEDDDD
Experiment: PBM E-score (8-mer, recovered from the published 9-mer minima) (E-score (dimensionless, -0.5 to 0.5)); Drosophila protein; higher = stronger relative binding preference, active = 0.31 or more
Method: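 Protein binding microarray (PBM): in vitro transcribed/translated Caupolican (Caup) homeodomain DNA-binding domain (residues 214-303) applied at 100 nM to a universal 8-mer PBM array (Agilent AMADID 015681). The 8-mer enrichment score (E-score, range -0.5 to 0.5) was computed, and each 9-mer score is the minimum E-score of its two constituent 8-mers. The E-score is the same for a 9-mer and its reverse complement; 0.31 is the stated binding threshold.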

Row | Sequence | PBM E-score
1 | CCTATGAA | -0.0468 (inactive)
2 | CTATTACC | 0.0284 (inactive)
3 | CTGTAAAA | 0.121 (inactive)
4 | AGACAACA | 0.349 (active)
5 | AACCATGG | 0.0193 (inactive)
6 | AGCATGAC | 0.0874 (inactive)
7 | ATTAGTAG | 0.212 (inactive)
8 | TCTTGGCA | -0.0494 (inactive)
9 | GCTTGTAA | 0.384 (active)
10 | GATGTTAC | 0.295 (inactive)
11 | CTCATGTA | 0.377 (active)
12 | ACTACAGC | 0.149 (inactive)
13 | CGGGATCC | -0.132 (inactive)
14 | ATTACAAT | 0.298 (inactive)
15 | AACAAACC | 0.161 (inactive)
16 | GGAACATA | 0.271 (inactive)
17 | CCTATGTA | 0.318 (active)
18 | ATGTGTTA | ≥ 0.323 (active)
19 | GCATGGAC | -0.00539 (inactive)
20 | CAAGGGCC | -0.135 (inactive)
21 | GCAAGTAC | 0.176 (inactive)
22 | CGGCTATC | -0.134 (inactive)
23 | CGAACCCC | -0.249 (inactive)

Row | Sequence | PBM E-score
24 | AACATCAG | 0.231 (inactive)
25 | CAGCCTGG | -0.164 (inactive)
26 | ACATGCCA | 0.336 (active)
27 | GTGTCGTA | 0.252 (inactive)
28 | ACGTAATG | 0.16 (inactive)
29 | GCACATGA | 0.182 (inactive)
30 | CATTGTAG | 0.0869 (inactive)
31 | ACACGAGG | 0.111 (inactive)
32 | CTTATTGA | 0.0828 (inactive)
33 | GATTACAC | 0.318 (active)
34 | CTCTCCTC | -0.078 (inactive)
35 | GCTGTCAA | 0.057 (inactive)
36 | CTACAAGC | 0.29 (inactive)
37 | GTATAAAA | 0.116 (inactive)
38 | GGACATAC | 0.179 (inactive)
39 | AGTGTAGA | 0.162 (inactive)
40 | AAGAGTGC | 0.0487 (inactive)
41 | CCTGTCAC | 0.144 (inactive)
42 | GAGTTTGA | 0.0834 (inactive)
43 | GATGAACA | 0.196 (inactive)
44 | AGCGTGTA | 0.355 (active)
45 | TCAGTGAA | -0.0554 (inactive)
46 | CCTTTGTA | 0.138 (inactive)

Row | Sequence | PBM E-score
47 | CAACATGC | 0.317 (active)
48 | ACACGTCT | 0.203 (inactive)
49 | CACGTACA | 0.261 (inactive)
50 | AAGTCGTG | 0.0196 (inactive)
51 | AGGACCTG | -0.102 (inactive)
52 | AGACATAT | 0.264 (inactive)
53 | CATATGTA | 0.334 (active)
54 | ATGATGAA | 0.158 (inactive)
55 | ACCATGAC | 0.0507 (inactive)
56 | AGTTACAA | 0.295 (inactive)
57 | CGATGTAC | 0.374 (active)
58 | CTCTGGAA | -0.12 (inactive)
59 | CGAACACG | 0.258 (inactive)
60 | CAATAGCC | 0.0422 (inactive)
61 | ATAACAAC | 0.346 (active)
62 | ACATGTTC | 0.455 (active)
63 | AAACTCGA | 0.0205 (inactive)
64 | ACATGTGA | 0.312 (active)
65 | TAGCGGGA | -0.169 (inactive)
66 | CTCCAACC | -0.171 (inactive)
67 | AACTAACA | ≥ 0.339 (active)
68 | ATGTGTAA | 0.332 (active)
69 | TCATCGCA | 0.065 (inactive)

Row | Sequence | PBM E-score
70 | GTGTTTTA | 0.213 (inactive)
71 | AGTACACA | 0.342 (active)
72 | ATTATACA | 0.254 (inactive)
73 | AATACATA | 0.362 (active)
74 | GACAAGTC | 0.236 (inactive)
75 | TTCAACAA | 0.299 (inactive)
76 | AAAATTAA | 0.0601 (inactive)
77 | CGTGTTAA | ≥ 0.33 (active)
78 | ACATGAAG | 0.293 (inactive)
79 | ATTACACC | 0.259 (inactive)
80 | AATACATC | 0.294 (inactive)
81 | AAATATGC | 0.00511 (inactive)
82 | CACACCGA | 0.0554 (inactive)
83 | ATCGTACG | 0.133 (inactive)
84 | CCAATGGA | -0.156 (inactive)
85 | CCAGTACA | 0.3 (inactive)
86 | GGTACAAC | 0.32 (active)
87 | GTTAAACA | 0.339 (active)
88 | GCGACAGA | 0.0849 (inactive)
89 | CGTTTTCC | 0.0392 (inactive)
90 | GTTACAAC | 0.303 (inactive)
91 | CTCGTGGC | -0.127 (inactive)
92 | CGATCATC | 0.0443 (inactive)

Row | Sequence | PBM E-score
93 | CTAGGACA | 0.241 (inactive)
94 | AGTTAAGC | 0.0239 (inactive)
95 | ACGTGTGC | 0.0653 (inactive)
96 | AGACAAGA | 0.256 (inactive)
97 | GGACCCAC | -0.208 (inactive)
98 | ATCATGAC | 0.233 (inactive)
99 | CTCTGTAC | 0.137 (inactive)
100 | AATACACG | 0.343 (active)
101 | CGGTGTTC | 0.157 (inactive)
102 | AATAACAG | 0.241 (inactive)
103 | CTTATGTC | 0.224 (inactive)
104 | AACGCAGA | -0.0244 (inactive)
105 | ACTTCTCA | 0.00621 (inactive)
106 | AAAGCTCG | -0.0924 (inactive)
107 | CCGAGTCG | -0.169 (inactive)
108 | AAGGACTA | 0.0433 (inactive)
109 | GATGACAC | 0.219 (inactive)
110 | GCGTAGTA | 0.0285 (inactive)
111 | GTCGATAA | 0.0563 (inactive)
112 | ATCGCACC | -0.0473 (inactive)
113 | ATCGTGTG | 0.149 (inactive)
114 | AGCTGGTG | -0.0997 (inactive)
115 | ATGTCAAA | 0.359 (active)

Row | Sequence | PBM E-score
116 | ATGGGTCG | -0.0702 (inactive)
117 | ACGTGTAC | 0.367 (active)
118 | GCACGTCC | -0.0893 (inactive)
119 | GACATTTA | 0.177 (inactive)
120 | CTGTAAAG | 0.0792 (inactive)
121 | ATTTGGAC | 0.134 (inactive)
122 | ACCAACCC | -0.0241 (inactive)
123 | CCATATTC | 0.011 (inactive)
124 | TAAAAAGA | 0.0988 (inactive)
125 | GTGTATTA | 0.297 (inactive)
126 | AAGCCGGG | -0.179 (inactive)
127 | GTAACAAC | 0.341 (active)
128 | ATAGGGGA | -0.137 (inactive)
129 | AGATCATC | 0.12 (inactive)
130 | CTCTTCTA | -0.00512 (inactive)
131 | AAACTACT | 0.236 (inactive)
132 | GTAAGAGA | 0.016 (inactive)
133 | GCGTGTAA | 0.327 (active)
134 | AACGATGG | -0.0529 (inactive)
135 | ATGTTACG | 0.326 (active)
136 | ATGGTATG | 0.132 (inactive)
137 | AGTAAGAA | 0.06 (inactive)
138 | ATTAGTGC | 0.105 (inactive)

Row | Sequence | PBM E-score
139 | GTACACAC | 0.331 (active)
140 | ATGTAGTC | 0.331 (active)
141 | ACAAGGTA | 0.335 (active)
142 | CCCATCCG | -0.202 (inactive)
143 | GGTACACA | 0.28 (inactive)
144 | AACATGGA | 0.325 (active)
145 | ATGTGTAG | 0.193 (inactive)
146 | GTGTCGCA | 0.176 (inactive)
147 | CTGTCGAC | 0.0515 (inactive)
148 | TGACATAA | 0.311 (active)
149 | AATGTAAC | 0.295 (inactive)
150 | GGCATGCA | 0.0214 (inactive)
151 | CAATACAA | 0.261 (inactive)
152 | CCGTACAA | 0.152 (inactive)
153 | AAATTACA | 0.329 (active)
154 | CGTCTTGA | -0.0138 (inactive)
155 | CTGGGCTC | -0.186 (inactive)
156 | GCATGTTA | 0.397 (active)
